Bioassay records as filed in PubChem BioAssay.
CYP2C19 inhib: human CYP2C19 inhibition; CYP2C19 Supersomes, luciferin-H EGE luminescence, 30 min; inhibition, % at 5 µM; 96,000 compounds, 21% hits;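 active = CYP2C19 inhibition above a set limit at 5 µM in the primary screen, cut at about 50% in these data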;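 also: plate controls were negative control wells for no effect and 2.5 mM tranylcypromine positive control for full effect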
PLK1 PBD inh: Plk1 (human) PBD binding inhibition; P53350; Plk1 PBD phosphopeptide binding, fluorescence polarization; inhibition, %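 (tested at about 20 µM)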; 97,000 compounds, 0.13% hits; AID 693; in the data active = inhibition above about 34%, passing the limit was not always enough
PLK1 kinase inh: inhibitors of human PLK1 kinase | P53350 | recombinant PLK1 kinase, TR-FRET peptide phosphorylation | inhibition, % at 10 µM | 97,000 compounds, 0.53% hits | AID 619;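 active = inhibition of 50% or more in the single-concentration screen; inactive = inhibition below 50%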;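 also: 0% = DMSO max control and 100% = H-89 dihydrochloride min control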
CYP2C9 inh: human CYP2C9 inhibition; inhibition, % at 5 µM; CYP2C9 Supersomes, luciferin-H conversion, luminescence; AID 777; 96,000 compounds, 20% hits;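 active = blocking of liver enzyme CYP2C9 beyond about 50% at 5 µM, limit read from the data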
Target sequence (P11712 whole entry, looked up): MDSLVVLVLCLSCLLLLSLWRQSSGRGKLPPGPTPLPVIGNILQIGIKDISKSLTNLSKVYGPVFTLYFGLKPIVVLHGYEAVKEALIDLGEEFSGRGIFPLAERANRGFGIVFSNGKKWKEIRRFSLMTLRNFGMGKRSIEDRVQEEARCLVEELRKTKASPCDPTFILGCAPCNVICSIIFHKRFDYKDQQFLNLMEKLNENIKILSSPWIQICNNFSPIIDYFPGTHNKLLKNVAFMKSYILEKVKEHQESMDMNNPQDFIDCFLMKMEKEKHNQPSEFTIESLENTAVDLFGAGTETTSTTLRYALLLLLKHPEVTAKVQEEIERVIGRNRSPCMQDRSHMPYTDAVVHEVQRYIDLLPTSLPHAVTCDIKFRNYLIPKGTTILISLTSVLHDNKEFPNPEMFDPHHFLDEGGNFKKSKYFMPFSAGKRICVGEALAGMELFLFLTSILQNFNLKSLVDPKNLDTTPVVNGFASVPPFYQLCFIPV
CYP2C19 act: increases human CYP2C19 enzyme activity; P33261; recombinant CYP2C19, luciferin-H EGE luminescence; stronger effect = higher value; 0 = fully inhibited enzyme, 1 = untreated enzyme; activation factor at 5 µM; 96,000 tested, under 10 active; AID 1025;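 active = activation factor of at least 2 at 5 µM in the primary screen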;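 also: 0 = wells with 2.5 mM tranylcypromine and 1 = vehicle-only wells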
CYP2C9 act: activators of human CYP2C9; activation factor at 5 µM; 96,000 compounds, 1.4% hits; recombinant CYP2C9, luciferin-H conversion, luminescence; stronger effect = higher value; factor 1 = untreated enzyme, 0 = blocked;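 active = activation factor of 2 or more for CYP2C9 at a 5 µM dose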;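 also: 0 = sulfaphenazole-blocked wells and 1 = vehicle-only wells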
* = called active by the depositor; nt = no result shown. Most compounds without a hit are left out; they make up all but 28% or so of the library.

SMILES | CYP2C19 inhib | PLK1 PBD inh | PLK1 kinase inh | CYP2C9 inh | CYP2C19 act | CYP2C9 act
COC(=O)c1c(C)[nH]c(C(=O)CSc2nnnn2-c2ccccc2)c1C | -8.7 | -9.1 | -18.6 | -3.5 | 1.1 | 1
CCCCCOC(=O)Cc1c(O)c2ccccc2n(C)c1=O | 78.9* | 3.0 | 0.5 | 44.3 | 0.2 | 0.6
CCOC(=O)c1sc2ncn(C(C)C(=O)OCC)c(=O)c2c1C (stereo not given) | 81.2* | 15.3 | -6.3 | 74.8* | 0.2 | 0.3
COC(=O)c1ccc(CSc2nc(C(F)(F)F)c3c(c2C#N)CCC3)o1 | 78.0* | -11.1 | -2.6 | 5.5 | 0.2 | 0.9
COC(=O)CSc1c(-c2ccccc2)c2cc(Cl)ccc2[nH]c1=O | 33.6 | -17.7 | -17.0 | 32.4 | 0.7 | 0.7
N=C1/C(=C/c2cccs2)C(=O)N=C2SN=C(SCc3ccccc3)N12 | 11.2 | -13.1 | -3.0 | 92.9* | 0.9 | 0.1
Cn1ccnc1SCC(=O)Nc1ccc2c(c1)COC2=O | nt | -5.4 | -4.7 | nt | nt | nt
CCCc1c(C)c2c(C)[nH]nc2oc1=O | 62.3* | 20.6 | 58.1* | -75.1 | 0.4 | 1.8
CCCC(CCC)C(=O)Nc1c[nH]c(=O)[nH]c1=O | -14.2 | -6.0 | -7.7 | -20.7 | 1.1 | 1.2
O=C(NCc1ccco1)c1cccc(S(=O)(=O)N2CCCCC2)c1 | nt | -21.6 | -12.8 | nt | nt | nt
CCOC(=O)C1(CCC(C)C)CC(CSc2nc3ccccc3[nH]2)OC1=O (stereo not given) | 14.5 | -41.5 | -4.4 | 57.5* | 0.9 | 0.4
Cc1ccc(SC(C)C(=O)Nc2c(C)n(C)n(-c3ccccc3)c2=O)cc1 (stereo not given) | 16.8 | 8.2 | 5.5 | 6.8 | 0.8 | 0.9
O=C(Nc1cnn(Cc2ccc(Cl)c(Cl)c2)c1)C12CC3CC(CC(C3)C1)C2 | nt | -0.2 | -8.5 | nt | nt | nt
Cc1cc2c(=O)[nH]cnc2s1 | 2.8 | -35.0 | 0.2 | -22.6 | 1 | 1.2
CCOc1ccc2noc3c2c1C(=O)c1ccccc1-3 | -8.1 | 39.0 | -16.7 | 3.0 | 1.1 | 1
O=S(=O)(NC1CC2CCC1C2)c1ccc(Br)s1 (stereo not given) | 64.1* | -17.6 | -8.8 | 83.6* | 0.4 | 0.2
CC1CCC(NC(=O)CN2CCC(n3nnc4cc(F)ccc43)CC2)CC1 (stereo not given) | 32.1 | nt | nt | 11.3 | 0.7 | 0.9
CCCN1Cc2cccc(C(=O)Nc3ccc4c(c3)OCCO4)c2C1=O | 80.9* | -19.9 | -13.1 | 92.0* | 0.2 | 0.1
O=C(COc1ccc(S(=O)(=O)NC2CCCCC2)cc1)N1CCN(c2ccc(F)cc2)CC1 | 14.7 | 2.3 | -1.1 | 44.3 | 0.9 | 0.6
COc1ccc(Cl)cc1NC(=O)C(C)Sc1n[nH]c(N)n1 (stereo not given) | 39.9 | -7.3 | -9.3 | -128.9 | 0.6 | 2.3*
Cc1cc(C)nc(SCC2COc3ccccc3O2)n1 (stereo not given) | 46.9 | -39.9 | -4.0 | 17.4 | 0.5 | 0.8
Cn1cc(CC(=O)Nc2cccc(C#N)c2)c2ccccc21 | 47.9 | 10.4 | -31.8 | -211.7 | 0.5 | 3.1*
COc1cc2[nH]c(=O)n(CCCCCC(=O)NCCc3c[nH]c4ccccc34)c(=O)c2cc1OC | 63.5* | 19.5 | -2.8 | 66.9* | 0.4 | 0.3
C[N+](C)(C)C/C=C1/COCO1 | 2.4 | -35.1 | -18.5 | 3.0 | 1 | 1
Cc1ccc(OCCSc2ncnc3nc[nH]c23)cc1 | 73.0* | -9.7 | 55.8* | 53.8* | 0.3 | 0.5
SMILES | CYP2C19 inhib | PLK1 PBD inh | PLK1 kinase inh | CYP2C9 inh | CYP2C19 act | CYP2C9 act
O=c1c(-c2ccnn2-c2ccc(F)cc2)cnc2n1CCS2 | 78.8* | 19.5 | 3.6 | 8.4 | 0.2 | 0.9
Cc1ccc(-c2nc3cc(NC(=O)C(C)C)ccc3o2)cc1C | nt | 4.2 | -18.9 | nt | nt | nt
CCOc1ccccc1C1CC(c2ccc(Br)cc2)Nc2nc(N)nn21 (stereo not given) | 64.0* | -3.3 | -3.5 | 23.2 | 0.4 | 0.8
COc1cc(/C(C#N)=C/c2ccccc2)c([N+](=O)[O-])cc1OC | nt | 6.3 | -7.2 | nt | nt | nt
O=C(C1CCN(c2nnc(-n3cccc3)s2)CC1)N1CCN(Cc2ccc3c(c2)OCO3)CC1 | 24.7 | nt | nt | 1.5 | 0.8 | 1
COc1ccc(-c2nc(CSCC(=O)NCCC3=CCCCC3)c(C)o2)cc1OC | 60.0* | 12.5 | -12.6 | 46.0 | 0.4 | 0.5
CC12/C(=N/O)C3C4CC5C3/C(=N/O)C1C5C42 (stereo not given) | 9.3 | -10.1 | -2.0 | 7.6 | 0.9 | 0.9
COC(=O)c1cc(=O)n(Cc2ccco2)c(=Nc2ccc(F)c(Cl)c2)s1 | 64.1* | -7.0 | 0.2 | 68.9* | 0.4 | 0.3
CCOP(=O)(c1c(F)c(F)c(F)c(F)c1F)C1(O)CCCCC1 (stereo not given) | -4.6 | 16.5 | -5.1 | -14.3 | 1 | 1.1
COc1ccc(N2CCN(S(=O)(=O)c3ccc(Br)s3)CC2)cc1 | 18.4 | 11.7 | -12.4 | 7.4 | 0.8 | 0.9
COc1cc2c(cc1OC)C1=C(C#N)CC/C(=N\S(=O)(=O)c3cccc(Cl)c3)N1CC2 | 27.3 | -7.1 | -13.8 | 62.9* | 0.7 | 0.4
C(=N\n1cnnc1)/c1ccccn1 | -16.4 | -14.6 | -6.1 | -5.2 | 1.2 | 1.1
CC(=O)c1cccc(NC(=S)NC(=O)CC(C)C)c1 | 15.7 | -1.0 | -9.9 | 55.8* | 0.8 | 0.4
Cc1nn(-c2ccccn2)c2c1C(c1ccccn1)C1=C(CCCC1=O)N2 (stereo not given) | -8.5 | -10.2 | -2.5 | 5.4 | 1.1 | 0.9
NC(=O)CNC(=O)[C@@H]1CC2(CC(c3ccccc3)=NO2)CN1C(=O)c1ccc(Br)cc1 (stereo not given in full) | 1.6 | 12.4 | -4.9 | 10.4 | 1 | 0.9
O/N=C/c1ccccc1OCc1ccc(Cl)cc1 | 52.4* | 26.5 | 0.5 | 68.8* | 0.5 | 0.3
CCn1c(SCc2cccc(C)c2)nnc1-c1ccc(C)cc1 | 85.9* | 9.3 | -7.6 | 10.4 | 0.1 | 0.9
COc1cc(C(=O)Nc2ccc(-c3nnc(-c4ccco4)o3)cc2)cc(OC)c1OC | 10.3 | 6.2 | -11.2 | 6.3 | 0.9 | 0.9
N#Cc1c(-c2ccc3c(c2)OCO3)ccn2nc(-c3cccc(C(F)(F)F)c3)nc12 | 37.8 | 15.7 | -19.1 | 9.6 | 0.6 | 0.9
COc1ccc(NS(=O)(=O)c2cc(C)ccc2C)cc1 | 82.4* | 6.1 | -5.9 | 72.2* | 0.2 | 0.3
Cc1cc(Cl)ccc1OCC(=O)NCCCN1CCOCC1 | 41.6 | -3.8 | 1.1 | -0.9 | 0.6 | 1
CC(C)CCn1c(SCC(=O)OCn2nnc3ccccc3c2=O)nc2ccccc2c1=O | 16.5 | 2.6 | -9.2 | 36.2 | 0.8 | 0.6
Cc1cccc(OCC(=O)NC(=S)Nc2ccc(S(=O)(=O)NC3CCCCC3)cc2)c1 | 29.1 | 1.2 | -9.2 | 93.2* | 0.7 | 0.1
CC(=O)N1N=C(c2ccc(C)cc2)OC1c1ccc(C)cc1 (stereo not given) | 18.9 | 9.4 | -13.3 | 20.5 | 0.8 | 0.8
c1ccc(OCCCc2nc(-c3ccccn3)no2)cc1 | 80.5* | 23.9 | 1.7 | 33.2 | 0.2 | 0.7
